Screening data deposited in PubChem BioAssay by Broad Institute.
aSyn UTR act: Activators via SNCA 5'UTR binding, MLPCN. actives 7.1% (n = 300,000). alpha-synuclein 5'UTR reporter, activators screen. activity score, % (tested at 7.5 µM), hits read low; in the data active = activity score below about -60%
Starred values were filed as active, the others as inactive. A selection follows.

SMILES	aSyn UTR act
O=C(Nc1cccnc1)c1ccc(N2CCCC2)c([N+](=O)[O-])c1	-87*
O=c1/c(=C\c2ccc3c(c2)OCO3)sc2n1CCCN=2	-83*
Cc1ccccc1NC(=S)Nc1ccc2cn[nH]c2c1	-104*
Cc1nc(-c2ccc(Cl)cc2)sc1C1(C)CC(c2cccnc2)=NO1 (stereo not given)	-122*
Clc1ccc(-c2ncc3ccccn23)cc1	-104*
Cc1cc(C)c2nc(NNC(=O)c3ccc(S(=O)(=O)N4CCCC(C)C4)cc3)sc2c1 (stereo not given)	73
COc1ccc(/C=C/C(=O)O/N=C(\N)c2ccccc2)cc1OC	-138*
COc1ccc(-c2nc(SC)n(S(=O)(=O)c3ccccc3)n2)cc1	-120*
Cc1sc(NC(=O)C2=COCCO2)c(C(N)=O)c1C	-62*
O=C(NCCc1ccc(O)cc1)c1ccc(Cl)cc1	-121*
CC(O)CN=c1cc(-c2ccccc2)oc2ccc(Cl)cc12 (stereo not given)	-239*
Cc1sc(N/N=C/c2cccs2)nc1-c1ccccc1	-211*
Cc1nn(-c2nc3ccccc3s2)c(C)c1Oc1ccccc1O	-77*
COc1cc(/C=N/O)ccc1OCc1ccccc1Cl	-113*
Cc1ccn2cc(-c3cccc(NC(=O)c4ccccc4)c3)nc2c1	-82*
COc1ccc(CCNc2nnc(Sc3nnnn3-c3ccccc3)s2)cc1OC	120
c1ccc(Sc2ncnc3c2oc2ccccc23)nc1	-195*
O=C(NCc1nnnn1-c1ccc(F)cc1)c1ccc([N+](=O)[O-])o1	-136*
NC(=O)c1cc2ccccc2o/c1=N/NC(=O)c1cccs1	-63*
CC(C)(C)C(=O)OCc1nc(-c2ccc3c(c2)OCCO3)cs1	-141*
CC1(C)CCC(=O)N2CC[C@H]3C[C@H](OC(=O)Nc4ccc5c(c4)OCO5)C[C@@H]1[C@H]32	-105*
O=[N+]([O-])c1ccccc1OCCCn1cnc2ccccc21	-100*
CSc1ccc(-c2nnn(Cc3ccccn3)n2)cc1	-146*
Cc1ccc(OCc2cc(C(=O)N3CC4C[C@@H]5CC3C[C@H](C4)C5)no2)cc1C	-111*
Cc1ccc(NC(=O)N2CCCCCC2)cc1	-74*
SMILES	aSyn UTR act
BrC(=C\c1ccccc1)/C=N/Nc1nc2ccccc2[nH]1	-158*
Cc1cc(C(=O)N(C)C)sc1-c1ccccc1	-132*
COc1ccc(CCC(=O)Nc2nc3ccccc3[nH]2)cc1	-127*
CC(C)OCCCNC(=S)NNC(=O)c1ccc(Cl)c(Cl)c1	-87*
O=C(Nc1cc(Br)ccc1O)c1cc(-c2ccccc2)on1	-131*
Cc1ccc(N=Nc2c(O)ccc3n[nH]nc23)cc1	-196*
CC(=O)N1CCN(c2ccc(NC(=O)c3cccc(C)c3)cc2)CC1	-73*
Nc1ccc(-c2ncc(-c3ccccc3)o2)cc1	86
CCOC(=O)C1(Cc2cccc(OC)c2)CCN(Cc2cccc(OCC)c2O)CC1	-69*
CCc1cccc2c1Sc1ccccc1CC2N1CCNCC1 (stereo not given)	104
O=C(Nc1nc(-c2ccccc2)cs1)c1ccc(Br)o1	-79*
CNC(=O)c1c(NC(=O)c2nc3ccccc3s2)sc2c1CCC2	-256*
CC(=O)Nc1cc(C(=O)OCC(=O)c2ccc(C)cc2)ccc1C	-151*
COc1ccc(C(=O)Nc2ccc3ccccc3c2)cc1OC	-176*
COc1cccc(-c2nnc3sc(-c4ccco4)nn23)c1	-95*
O=c1oc2ccc(Cl)cc2cc1-c1ccccc1	-70*
Cc1cc(C)nc(Nc2nc3ccccc3[nH]2)n1	-109*
Clc1ccc(SCc2cn3ccccc3n2)cc1	-148*
C=CCn1cccc(C(=O)Nc2ccc(OC)cc2)c1=O	-97*
CCCNS(=O)(=O)c1cccc(C(=O)OCc2cc(=O)oc3cc(OC)ccc23)c1	-97*
Cc1ccc(Nc2cccccc2=O)cc1	-101*
N#Cc1c(NC(=O)c2cccnc2)sc2c1CCC2	-150*
Cc1cc(C)c2cc(C(=O)Nc3ccccc3)[nH]c2c1	-81*
COc1cccc(C(=O)CSc2nnnn2C2CCCCC2)c1	-74*
Cc1nnc(SCC(=O)Nc2nc(-c3ccccc3)cs2)n1N	-81*
SMILES	aSyn UTR act
Cc1cc(C)nc(Nc2n[nH]c(-c3ccccc3Cl)n2)n1	-141*
COc1ccccc1-c1nnc(SCC(=O)Nc2ccc(Cl)cc2Cl)o1	-83*
CC1Cc2ccccc2N1C(=O)/C=C/c1cccc(F)c1 (stereo not given)	-170*
O=C(CSc1ccc(-c2ccccn2)nn1)c1ccccc1	-97*
CC(=O)c1ccc(NC(=O)CSc2nc(=O)cc(N)n2-c2ccccc2)cc1	-143*
N#CC1=C(N)Oc2c(ccc3ccccc23)C1c1cccs1 (stereo not given)	110
CN(C)c1ccc(C(=O)NC2CCCc3ccccc32)cc1 (stereo not given)	-71*
CC(/C=N/Nc1ccc2nncn2n1)=C\c1ccccc1	-72*
O=S(=O)(Nc1nc2ccccc2nc1N1CCc2ccccc2C1)c1ccc(Cl)cc1	86
CC(=O)c1sc(-c2ccc(Cl)cc2)nc1C	-101*
O=C(Nc1cccc(NC(=O)c2ccccc2Cl)c1)c1ccc([N+](=O)[O-])o1	86
COc1ccccc1-n1cnc2cc(NCc3cccs3)ccc21	55
O=c1[nH]c(-c2ccccc2)nc2sc(-c3ccccc3)cc12	-235*
Fc1ccccc1/C=N/Nc1ncnc2nc[nH]c12	-62*
CC(=O)c1ccc(OCc2cc(C(=O)N3CC4C[C@@H]5CC3C[C@H](C4)C5)no2)cc1	-134*
c1ccc(Nc2nc(-c3cccs3)cs2)nc1	-165*
O=C1/C(=C/c2ccccc2)Oc2cc(OC(=O)N3CCOCC3)ccc21	-110*
O=c1[nH]c(/C=C/c2ccc(Br)cc2)nc2ccccc12	-169*
O=[N+]([O-])c1ccccc1-c1cc(-c2ccccc2O)n[nH]1	-256*
Brc1ccccc1C1=Nn2c(nnc2-c2ccccc2)SC1	58
CCc1ccccc1NC(=O)c1cc2ncc(Br)cn2n1	-79*
COc1ccc2nc(Nc3ccccc3)sc2c1	-119*
COC(=O)N/N=C\C=C\c1ccc2c(c1)OCO2	-134*
Clc1ccccc1-c1nc(-c2cccnc2)no1	-104*
Cc1cccc(-c2nc(C#N)c(N3CCCCCC3)o2)c1	-68*
SMILES	aSyn UTR act
CN(C)c1ccc(N=C/C=C2/N(C)c3ccccc3C2(C)C)cc1	-84*
CCOC(=O)C1(CCCc2ccccc2)CCN(Cc2cnc(C)s2)CC1	-63*
CCS(=O)(=O)Nc1cccc(-c2nc3cccnc3s2)c1C	-99*
CCO[C@@H]1OC(C(=O)NCc2nc3ccccc3[nH]2)=C[C@H](C(C)(C)C)[C@H]1CCCO	85
CSc1nc(N)nc(SCC(=O)OC(C)C)c1C#N	-82*
c1ccc2[nH]c(SCc3cscn3)nc2c1	-104*
O=C(NCc1ccccc1)c1cccc(COc2ccccc2Cl)c1	-87*
C/C(CC1CC(COCC(C)C)OC1=O)=N\Nc1nc(-c2ccccc2)cs1 (stereo not given)	-82*
O=C(Nc1ccc(F)cc1)c1ccc2ncsc2c1	-176*
O=C(c1cc(-c2cccc(Cl)c2)on1)N1CCOCC1	-171*
COc1ccc(C(=O)/C=C/Nc2ccc(C)cn2)cc1OC	-140*
CCCCn1c(-c2ccccc2)cnc1SCC(=O)NCCc1ccc(OC)c(OC)c1	-136*
O=[N+]([O-])c1cc(C(F)(F)F)ccc1NCCOc1ccccc1	-124*
O=C(c1cc(COc2c(F)cccc2F)on1)N1CCC(c2ccccc2F)C1 (stereo not given)	-125*
Cc1sc2nc3ccc(NCc4ccco4)nn3c(=O)c2c1C	-119*
